# PubChem BioAssay
# Values without a mark were called inactive. No rule for the calls is given here.
# Biological target: Pantothenate synthetase (Mycobacterium tuberculosis (strain ATCC 25618 / H37Rv)) (UniProt P9WIL5)
# Test: Coupled enzyme confirmation of inhibitors against recombinant Mtb PanC (AID 375);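 also: 0% = full reaction with vehicle and 100% = no enzyme background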
# Conditions: coupled enzyme assay; at 10 µM, stronger effect = higher value
# Sequence of Pantothenate synthetase (Mycobacterium tuberculosis (strain ATCC 25618 / H37Rv)) (P9WIL5 whole entry, looked up): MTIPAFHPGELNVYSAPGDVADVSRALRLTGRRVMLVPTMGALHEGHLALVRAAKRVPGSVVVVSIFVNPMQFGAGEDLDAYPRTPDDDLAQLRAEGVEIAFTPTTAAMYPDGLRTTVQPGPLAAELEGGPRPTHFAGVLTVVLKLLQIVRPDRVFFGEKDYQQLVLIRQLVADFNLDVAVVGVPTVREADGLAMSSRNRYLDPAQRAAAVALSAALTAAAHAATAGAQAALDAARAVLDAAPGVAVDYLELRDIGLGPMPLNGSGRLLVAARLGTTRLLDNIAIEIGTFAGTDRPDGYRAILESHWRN
row,SMILES,inhibition
1,CCC(C)n1[nH]c(=O)c2c(C)cc(C)nc21 (stereo not given),0%
2,CC1(C)CC(CCNC(=O)c2ccco2)CC(C)(C)N1,0%
3,Cc1ccc(C)n1-c1ccc(-n2cnnn2)cc1,2%
4,COc1ccccc1C(=O)N1CCNC(=O)C1CC(=O)Nc1ccc(Cl)cc1 (stereo not given),0%
5,Cc1ccc(C)c(Cn2c(=O)n(CCC(=O)NCc3ccco3)c(=O)c3sccc32)c1,9%
6,COc1ccc(CNc2nc3nc(C)cc(C)n3n2)cc1OC,1%
7,COc1ccc(N(C(=O)c2ccco2)C(C(=O)NC2CCCC2)c2ccc(N(C)C)cc2)cc1OC (stereo not given),1%
8,CCSC1(SCC)N=C(N)C2(C#N)C(c3ccccc3)NC(C)=C(C)C12C#N (stereo not given),0%
9,Cc1noc(C)c1S(=O)(=O)N1CCN(Cc2ccc3c(c2)OCO3)CC1,0%
10,COc1cccc(N2CCN(C(=O)C3C4C=CC5(CN(Cc6ccccc6Cl)C(=O)C35)O4)CC2)c1 (stereo not given),0%
11,CN(C)CCCN1c2ccccc2CCc2ccccc21,2%
12,Cc1ccc(Cn2c(=N)c(C(=O)NCc3ccco3)cc3c(=O)n4ccccc4nc32)cc1,1%
13,CC1(C)Cc2c(C#N)c(SCCC#N)nc(N3CCOCC3)c2CS1,0%
14,Cc1nnc(NCCc2ccccc2)n(N)c1=O,5%
15,N#CC1=C(N)Oc2cc(O)ccc2C1C1CCCCC1 (stereo not given),0%
16,N=c1c[n+](N2CCOCC2)[n-]o1,0%
17,CC[C@H]1OC(=O)C[C@@H](O)[C@H](C)[C@@H](O[C@@H]2O[C@H](C)C[C@H](N(C)C)[C@H]2O)[C@@H](CC=O)C[C@@H](C)C(=O)C=C[C@]2(C)O[C@H]2[C@@H]1C,0%
18,COc1cc(-c2nn3c(-c4cccnc4)nnc3s2)cc(OC)c1OC,6%
19,CCOCCCNC(=O)C1CCC(CNS(=O)(=O)c2cccc3nsnc23)CC1 (stereo not given),1%
20,CSc1nnc2n(CCc3ccccc3)c(=O)c3c4c(sc3n12)CCCC4,2%

row,SMILES,inhibition
1,COc1ccccc1-n1c(=O)[nH]c2c(C(N)=O)nc(CC(C)C)nc21,0%
2,CC(=O)N1CCN=C1SCc1c(F)cccc1Cl,2%
3,COc1ccccc1OCCOCCn1cnc2ccccc2c1=O,0%
4,c1ccc(-c2cnc(CSc3ncnc4sccc34)o2)cc1,0%
5,O=C(c1ccco1)N1CCN(c2cccc(Cl)c2)CC1,0%
6,O=C(Nc1ccc(F)cc1)N(Cc1ccco1)Cc1cc2cc3c(cc2[nH]c1=O)OCO3,0%
7,COc1ccc(NC2c3ncccc3C(=O)N2Cc2ccccc2)c(OC)c1 (stereo not given),0%
8,O=C1C(C=NCCCn2ccnc2)=C(O)c2ccccc21,8%
9,S=c1nc(C2CC2)[nH]c2ccccc12,0%
10,COc1ccccc1NC(=O)N(C1CCCC1)C1CCN(C(C)=O)CC1,1%
11,COc1cc(C2C(C#N)=C(N)OC3=C2C(=O)CC(C)(C)C3)ccc1OC(=O)N1CCOCC1 (stereo not given),5%
12,CCOC(=O)c1sc2nc(NC(=O)C(C)(C)C)sc2c1C,8%
13,O=C(CCn1nc(-c2ccc(Cl)cc2)ccc1=O)N1CCN(c2ccccn2)CC1,7%
14,O=C(C(Cc1ccccc1)n1cccc1)N1CCCCCC1 (stereo not given),8%
15,COc1ccc(/C=N/n2c(=O)[nH]c3c([nH]c4ccc(C)cc43)c2=O)cc1CN1CCOCC1,2%
16,Cn1c(=O)n(CCC(=O)O)c2ccccc21,7%
17,O=C(Nc1ccc2c(c1)OCO2)c1cncc(Br)c1,8%
18,O=C(CSc1nnc(-c2ccccn2)n1Cc1ccccc1)N1CCCC1,0%
19,COc1ccc2nc(N3CCC(C)CC3)c(C#N)cc2c1,7%
20,COc1cccc(-n2nnc3c(=O)n(Cc4cccc(F)c4)cnc32)c1,4%
